Data: a collection of fitness landscapes (doi:10.1016/j.celrep.2020.107928)
Over roughly 81,000 sequences, “one-hybrid fitness for binding NBS DNA” has its median near -0.1; the highest 2% begin near 0.36. The entries come from a sample that favours the highest values as a whole.

B1: Caulobacter ParB omega fusion; a variant is named by its letters at X, in order, B8GW30 (parent)
chain: MESVVVGEPGMSEGRRGLGRGLSALLGEVDAAPAQAPGEQLGGSREAPIEILQRNPDQPRRTFREEDLEDLSNSIREKGVLQPILVRPSPDTAGEYQIVAGERAWRAAQRAGLKTVPIMVRELDDLAVLEIGIIENVQRADLNVLEEALSYKVLMEKFERTQENIAQTIGKSXSHVANXMRLLXLPDEVQSYLVSGELTAXHARAIAAAADPVALAKQIIEGGLSVRETEALARKAPNLSAGKSKGGRPPRVKDTDTQALESDLSSVLGLDVSIDHRGSTGTLTITYATLEQLDDLCNRLTRGI

Variants of: B1
Test: one-hybrid fitness for binding NBS DNA (the Noc-binding site; scaled: cognate 1, non-cognate 0); higher = stronger binding
Settings: with NBS DNA site
Summary of the method: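 Fitness is the rescaled log change in variant-to-wild-type read ratio, measured by Illumina sequencing of plasmids before and after bacterial one-hybrid selection. The scale puts cognate at 1 and non-cognate at 0. Selection of Caulobacter ParB libraries, four specificity codons randomised, took place in E. coli USO with a HIS3 reporter, site 19 bp from the promoter, over 48 hours at 37°C on M9-minus-histidine with 0.1 mM IPTG and 5 mM 3-AT.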

First: RFWT
Second: RTLT
The “one-hybrid fitness for binding NBS DNA” value of the first is lower: at most 0.2 for the first, 0.461 for the second.

First: RKGQ
Second: RKGT
The “one-hybrid fitness for binding NBS DNA” value of the first is lower: at most 0.2 for the first, 0.649 for the second.

RNGC and RYHW cannot be ordered by “one-hybrid fitness for binding NBS DNA” value: at most 0.2 for the first, at most 0.2 for the second.

Going from PRPF to RYAS, the “one-hybrid fitness for binding NBS DNA” value rises from at most 0.2 to 0.342.

NTFG and PTNR cannot be ordered by “one-hybrid fitness for binding NBS DNA” value: at most 0.2 for the first, at most 0.2 for the second.

Compared with VRMT, RKLT is higher in “one-hybrid fitness for binding NBS DNA” value: at most 0.2 for the first, 0.579 for the second.

First: RKST
Second: RKSF
The “one-hybrid fitness for binding NBS DNA” value of the first is higher: 0.639 for the first, at most 0.2 for the second.

Compared with RKSC, RKLY is lower in “one-hybrid fitness for binding NBS DNA” value: 0.273 for the first, at most 0.2 for the second.

RKDF and RKLK cannot be ordered by “one-hybrid fitness for binding NBS DNA” value: at most 0.2 for the first, at most 0.2 for the second.

First: RKDT
Second: RKIT
The “one-hybrid fitness for binding NBS DNA” value of the first is higher: 0.498 for the first, 0.361 for the second.

Compared with RKPT, RKYT is higher in “one-hybrid fitness for binding NBS DNA” value: 0.236 for the first, 0.643 for the second.

IDAR and TMSR cannot be ordered by “one-hybrid fitness for binding NBS DNA” value: at most 0.2 for the first, at most 0.2 for the second.

SFKS and WVLY cannot be ordered by “one-hybrid fitness for binding NBS DNA” value: at most 0.2 for the first, at most 0.2 for the second.

SIAR and RKVI cannot be ordered by “one-hybrid fitness for binding NBS DNA” value: at most 0.2 for the first, at most 0.2 for the second.

KPTD and SPSM cannot be ordered by “one-hybrid fitness for binding NBS DNA” value: at most 0.2 for the first, at most 0.2 for the second.

Compared with RVWC, RKHT is higher in “one-hybrid fitness for binding NBS DNA” value: at most 0.2 for the first, 0.645 for the second.

Compared with RKHH, RPWT is lower in “one-hybrid fitness for binding NBS DNA” value: 0.245 for the first, at most 0.2 for the second.

Compared with RSWT, RCWT is higher in “one-hybrid fitness for binding NBS DNA” value: 0.215 for the first, 0.418 for the second.

RKHP and NLDC cannot be ordered by “one-hybrid fitness for binding NBS DNA” value: at most 0.2 for the first, at most 0.2 for the second.

Compared with PTPS, QRQH is higher in “one-hybrid fitness for binding NBS DNA” value: at most 0.2 for the first, 0.544 for the second.

Compared with QCQH, QLQQ is lower in “one-hybrid fitness for binding NBS DNA” value: 0.222 for the first, at most 0.2 for the second.

Going from QREQ to QRQM, the “one-hybrid fitness for binding NBS DNA” value rises from at most 0.2 to 0.395.

Going from QSQM to QRQC, the “one-hybrid fitness for binding NBS DNA” value rises from at most 0.2 to 0.362.

First: QHQH
Second: QRQQ
The “one-hybrid fitness for binding NBS DNA” value of the first is lower: at most 0.2 for the first, 0.397 for the second.

First: QRQF
Second: QCQM
The “one-hybrid fitness for binding NBS DNA” value of the first is higher: 0.323 for the first, at most 0.2 for the second.

Compared with QRQN, WQMR is lower in “one-hybrid fitness for binding NBS DNA” value: 0.402 for the first, at most 0.2 for the second.

TQQR and EVHL cannot be ordered by “one-hybrid fitness for binding NBS DNA” value: at most 0.2 for the first, at most 0.2 for the second.

DGGN and RFYH cannot be ordered by “one-hybrid fitness for binding NBS DNA” value: at most 0.2 for the first, at most 0.2 for the second.

ATCR and LYYL cannot be ordered by “one-hybrid fitness for binding NBS DNA” value: at most 0.2 for the first, at most 0.2 for the second.

KGWY and YQPD cannot be ordered by “one-hybrid fitness for binding NBS DNA” value: at most 0.2 for the first, at most 0.2 for the second.

First: QRQS
Second: QRQD
The “one-hybrid fitness for binding NBS DNA” value of the first is higher: 0.688 for the first, 0.228 for the second.

Compared with QRQP, NYIC is lower in “one-hybrid fitness for binding NBS DNA” value: 0.222 for the first, at most 0.2 for the second.

First: TPDF
Second: QTTN
The “one-hybrid fitness for binding NBS DNA” value of the first is lower: at most 0.2 for the first, 0.236 for the second.

First: QTTC
Second: QTTS
The “one-hybrid fitness for binding NBS DNA” value of the first is lower: 0.223 for the first, 0.528 for the second.

QTTD and QTTP cannot be ordered by “one-hybrid fitness for binding NBS DNA” value: at most 0.2 for the first, at most 0.2 for the second.

Compared with QTTH, DYIR is lower in “one-hybrid fitness for binding NBS DNA” value: 0.385 for the first, at most 0.2 for the second.

VVWY and HIDC cannot be ordered by “one-hybrid fitness for binding NBS DNA” value: at most 0.2 for the first, at most 0.2 for the second.

Compared with RKRP, RKRS is higher in “one-hybrid fitness for binding NBS DNA” value: at most 0.2 for the first, 0.666 for the second.

Compared with RSWS, RKWS is higher in “one-hybrid fitness for binding NBS DNA” value: 0.238 for the first, 0.467 for the second.

Going from RKYP to RKRN, the “one-hybrid fitness for binding NBS DNA” value rises from at most 0.2 to 0.258.

RKWD and RKWN cannot be ordered by “one-hybrid fitness for binding NBS DNA” value: at most 0.2 for the first, at most 0.2 for the second.

RKYD and RPWS cannot be ordered by “one-hybrid fitness for binding NBS DNA” value: at most 0.2 for the first, at most 0.2 for the second.

Compared with RCWS, RKYS is higher in “one-hybrid fitness for binding NBS DNA” value: 0.388 for the first, 0.562 for the second.

VTLY and TYNS cannot be ordered by “one-hybrid fitness for binding NBS DNA” value: at most 0.2 for the first, at most 0.2 for the second.

QTTI and HNLL cannot be ordered by “one-hybrid fitness for binding NBS DNA” value: at most 0.2 for the first, at most 0.2 for the second.

CGRS and WGSW cannot be ordered by “one-hybrid fitness for binding NBS DNA” value: at most 0.2 for the first, at most 0.2 for the second.

SGTG and DHMC cannot be ordered by “one-hybrid fitness for binding NBS DNA” value: at most 0.2 for the first, at most 0.2 for the second.

QRPE and EVQC cannot be ordered by “one-hybrid fitness for binding NBS DNA” value: at most 0.2 for the first, at most 0.2 for the second.

LFWV and RKPR cannot be ordered by “one-hybrid fitness for binding NBS DNA” value: at most 0.2 for the first, at most 0.2 for the second.

Compared with RKYH, RPIR is lower in “one-hybrid fitness for binding NBS DNA” value: 0.228 for the first, at most 0.2 for the second.

Going from RKDH to RKDN, the “one-hybrid fitness for binding NBS DNA” value falls from 0.401 to at most 0.2.

Going from RKNH to RKPS, the “one-hybrid fitness for binding NBS DNA” value falls from 0.335 to at most 0.2.

First: RKIS
Second: RKRD
The “one-hybrid fitness for binding NBS DNA” value of the first is higher: 0.403 for the first, at most 0.2 for the second.

Going from RKIP to RKIR, the “one-hybrid fitness for binding NBS DNA” value rises from at most 0.2 to 0.384.

Compared with RKRH, SRFC is lower in “one-hybrid fitness for binding NBS DNA” value: 0.429 for the first, at most 0.2 for the second.

FDKC and SRTT cannot be ordered by “one-hybrid fitness for binding NBS DNA” value: at most 0.2 for the first, at most 0.2 for the second.

PLES and WGAE cannot be ordered by “one-hybrid fitness for binding NBS DNA” value: at most 0.2 for the first, at most 0.2 for the second.

WTLY and RKLP cannot be ordered by “one-hybrid fitness for binding NBS DNA” value: at most 0.2 for the first, at most 0.2 for the second.

Compared with RKLS, RKLD is lower in “one-hybrid fitness for binding NBS DNA” value: 0.496 for the first, at most 0.2 for the second.

ISNA and YLVK cannot be ordered by “one-hybrid fitness for binding NBS DNA” value: at most 0.2 for the first, at most 0.2 for the second.

First: QWGI
Second: QHNA
The “one-hybrid fitness for binding NBS DNA” value of the first is lower: at most 0.2 for the first, 0.294 for the second.

Compared with QRDA, QRNA is higher in “one-hybrid fitness for binding NBS DNA” value: 0.394 for the first, 0.632 for the second.

First: QPDA
Second: QANA
The “one-hybrid fitness for binding NBS DNA” value of the first is lower: at most 0.2 for the first, 0.257 for the second.

TKKF and TGPI cannot be ordered by “one-hybrid fitness for binding NBS DNA” value: at most 0.2 for the first, at most 0.2 for the second.

SSSR and GRQQ cannot be ordered by “one-hybrid fitness for binding NBS DNA” value: at most 0.2 for the first, at most 0.2 for the second.

PLWH and KPII cannot be ordered by “one-hybrid fitness for binding NBS DNA” value: at most 0.2 for the first, at most 0.2 for the second.

RDGI and NLSK cannot be ordered by “one-hybrid fitness for binding NBS DNA” value: at most 0.2 for the first, at most 0.2 for the second.

Compared with QAKQ, QAKD is lower in “one-hybrid fitness for binding NBS DNA” value: 0.408 for the first, at most 0.2 for the second.

Going from QARQ to QAVS, the “one-hybrid fitness for binding NBS DNA” value falls from 0.332 to 0.226.

Compared with QAVQ, QAKH is higher in “one-hybrid fitness for binding NBS DNA” value: 0.32 for the first, 0.541 for the second.

Going from QAKN to QAKP, the “one-hybrid fitness for binding NBS DNA” value falls from 0.356 to at most 0.2.

Compared with QAKS, CHHT is lower in “one-hybrid fitness for binding NBS DNA” value: 0.618 for the first, at most 0.2 for the second.

First: ELRT
Second: KKNT
The “one-hybrid fitness for binding NBS DNA” value of the first is lower: at most 0.2 for the first, 0.425 for the second.

First: KKNN
Second: KKRT
The “one-hybrid fitness for binding NBS DNA” value of the first is lower: at most 0.2 for the first, 0.381 for the second.

KKQP and KKDT cannot be ordered by “one-hybrid fitness for binding NBS DNA” value: at most 0.2 for the first, at most 0.2 for the second.

Compared with KKQT, KHQT is lower in “one-hybrid fitness for binding NBS DNA” value: 0.393 for the first, at most 0.2 for the second.

Compared with KKYT, KKAT is higher in “one-hybrid fitness for binding NBS DNA” value: 0.249 for the first, 0.309 for the second.
